# According to PubChem BioAssay (NCI):
# About 83,000 compounds went through this panel and 20% of them were active in at least one assay; those are over-represented in the sample as a whole.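 Growth was measured after 48 h exposure to one concentration of compound in 96-well plates. Values under 10 count as active.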 Unmarked numbers belong to inactive results. Active and inactive are the calls of the source.
# Test system: SF-539 CNS
# Assay: NCI-60 one-dose screen, 48 h (100 = growth as untreated, 0 = no growth, -100 = all killed)
# Conditions: 10 µM unless noted
row,Compound,growth
1,COC(=O)c1cc2oc(/C=N/NC(=O)c3cc4oc(-c5cccc(C(F)(F)F)c5)cc4[nH]3)cc2n1Cc1ccccc1,92.4%
2,CCCCCCCCCCC(C(O)c1ccccc1)N1CCCCC1 (stereo not given),27.3%
3,CC(=O)[C@@]1(O)[C@H](C)C[C@H]2[C@@H]3C=C(C)C4=Cc5c(cnn5-c5ccccc5)C[C@]4(C)[C@H]3[C@@H](O)C[C@@]21C,-21.8% (active)
4,CCOc1c(C#N)c2c(N)ncnc2n1C1OC(CO)C(O)C1O (stereo not given),62.5%
5,CCNS(=O)(=O)c1ccc(C)cc1,102%
6,COc1ccc(C2C3=C(COC3=O)N(CCO)c3cc(OC)c(OC)cc32)cc1 (stereo not given),105%
7,CCCCN(CCCC)CCC(=O)c1ccc(OC)c2ccccc12,87%
8,Cc1ccccc1CNc1ncnc2[nH]ncc12,97.6%
9,O=C1OC(c2ccc(-c3ccccc3)cc2)=C/C1=C/c1c(Cl)cccc1Cl,102%
10,NC(N)=N/N=C\c1ccc(OCc2ccccc2)cc1,87.7%
11,Fc1ccc(-c2nnc(N3CCOCC3)c3ccccc23)cc1,99.2%
12,CC1=NN(c2cccc(S(N)(=O)=O)c2)C(=O)C1,91.5%
13,CCc1ccc2c(c1)N(CCO)C1=C(C(=O)OC1)C2c1cccc(Br)c1 (stereo not given),-8.23% (active)
14,Fc1ccc2nc(-c3ccc(-c4noc(-c5ccc(Cl)cc5)n4)cc3)[nH]c2c1,100%
15,Cc1cccc(C(=O)O)n1,99.7%
16,COc1ccc(Nc2ncccc2C(=O)NCc2cn(Cc3cc(OC)cc(OC)c3)nn2)cc1,90.3%
17,CN(C)c1ccc(C(c2ccccc2)c2ccc(N(C)C)cc2)cc1,112%
18,COc1ccc(/C=C2\CCCC3=C2N=C2SC(C)=NN2C3c2ccc(OC)c(OC)c2)cc1OC (stereo not given),6.88% (active)
19,Cn1c(=O)c2[nH]c(Cc3ccc4c(c3)OCO4)nc2n(C)c1=O,94.8%
20,O=C1OCC2=C1C(c1ccc(Cl)c(Cl)c1)c1cc3c(cc1N2CCO)CCC3 (stereo not given),-10.2% (active)
21,COc1cc(C2C=C(C)N=C3SC=NN32)cc(OC)c1OC (stereo not given),99.1%
22,Cc1cc(O)ccc1C1=NN(c2ccc(S(N)(=O)=O)cc2)C(=O)CC1,45.1%
23,NC(=Nc1ccccc1)SCCCSC(N)=Nc1ccccc1,93.6%
24,CC(=O)Nc1ccc(Cl)cc1Cl,98.3%
25,NS(=O)(=O)c1ccc(N2N=C(c3ccc(Br)cc3)CC2c2cn(-c3ccccc3)nc2-c2ccc(Cl)cc2)cc1 (stereo not given),104%
